The text below walks through data of PMC5540273 (PLoS ONE, 2017).

Molecules are shown by their SMILES.

Among the test systems are NLK; PAK1; PAK2; PAK3; PAK4; PAK6; PAK7.
Holding throughout (settings): concentration: 1 μM, replicates: in singlicate; n = 1
A further assay has as its system T1, NIM1.
T1 construct: gene MGC42105

Another assay concerns T2, OSR1.
T2 construct: gene OXSR1

For a further assay, the system named is T3, PCTK1.
T3 construct: gene CDK16
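Also: KINOMEscan kinase panel screen.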

Regarding `NCCC(NC(=O)c1cc(Br)c(-c2ccnc3[nH]ccc23)s1)c1ccccc1.O=C(O)C(F)(F)F.O=C(O)C(F)(F)F` (stereo not drawn) [GSK1307810], the “%Inh” value was determined as 7% in the assay with NIM1; 3% in the assay with NLK; 10% with OSR1; 19% with PAK1; 56% in the assay on PAK2; 76% in the assay on PAK3. Moreover, the “%Inh” value in the assay with PAK4 turned out to be 74%; in the assay on PAK6, 62%; in the assay with PAK7, 86%; with PCTK1, 1%.

As to `O=C(Nc1n[nH]c2nc(-c3ccccc3O)ccc12)C1CC1` [SB-711880], the “%Inh” value amounted to 0% in the assay with NIM1; 10% in the assay with NLK; 0% in the assay on OSR1; 0% in the assay with PAK1; 0% in the assay on PAK2; 0% in the assay on PAK3. Besides, the “%Inh” value in the assay with PAK4 is 33%; in the assay on PAK6, 8%; in the assay with PAK7 it was 26%; in the assay on PCTK1, 11%.

Consider `N#CC1(c2cccc(C(=O)Nc3cccc(Oc4ccc5nc(NC(=O)C6CC6)sc5n4)c3)c2)CC1`, for which the “%Inh” value in the assay with NIM1 worked out at 0%; with NLK it was 0%; in the assay on OSR1, 0%; with PAK1 it was 3%; in the assay with PAK2, 27%; in the assay on PAK3 it was 0%. Also, the “%Inh” value with PAK4 came out at 0%; in the assay with PAK6 it was 15%; in the assay with PAK7, 0%; with PCTK1, 0%.

With `CCOc1nccc(-c2c(-c3ccc(F)cc3)ncn2C2CCNCC2)n1` [SB-249175], the “%Inh” value came to 44% with NIM1; 45% in the assay on NLK; 47% with OSR1; 6% with PAK1; 29% in the assay with PAK2; 0% in the assay on PAK3. For the same molecule, the “%Inh” value is on record as 32% in the assay with PAK4, 3% in the assay with PAK6, 6% with PAK7 and 26% with PCTK1.

As to `N#Cc1cnc2cc(-c3cnc(CNCCN4CCOCC4)s3)ccc2c1Nc1ccc(Oc2ccccc2)cc1` [GW664114], the “%Inh” value in the assay on NIM1 was 12%; in the assay with NLK it was 0%; with OSR1, 0%; with PAK1, 10%; in the assay with PAK2 it was 0%; in the assay with PAK3 it was 21%. The “%Inh” value in the assay with PAK4 is recorded as 0%; in the assay with PAK6, 10%; with PAK7, 2%; in the assay on PCTK1 it was 28%.

On to `Cc1cc(-c2ccnc(Nc3cccc(C#N)c3)n2)cc(C)c1O` [GSK1440913], for which the “%Inh” value was 12% in the assay on NIM1; 16% in the assay with NLK; 13% with OSR1; 34% with PAK1; 28% in the assay with PAK2; 0% in the assay on PAK3. Further, the “%Inh” value is reported as 0% in the assay with PAK4, 0% with PAK6, 0% with PAK7 and 16% with PCTK1.

For the molecule `O=C(Nc1n[nH]c2nc(-c3cccc(O)c3)ccc12)C1CC1` [SB-711805], the “%Inh” value in the assay with NIM1 is reported as 0%; in the assay with NLK it was 96.7%; with OSR1, 0%; in the assay on PAK1 it was 0%; with PAK2, 18%; in the assay with PAK3 it was 0%. Further, the “%Inh” value in the assay on PAK4 is 0%; with PAK6, 100%; in the assay on PAK7 it was 4%; in the assay on PCTK1 it was 52%.

Take `Cc1ccc(NC(=O)c2ccnc(N3CCCCC3)c2)cc1-c1ccc(C(=O)NCC2CC2)cc1` [GW775610]: the “%Inh” value in the assay with NIM1 is reported as 8%; in the assay with NLK, 15%; in the assay on OSR1 it was 0%; with PAK1, 0%; with PAK2, 0%; with PAK3 it was 15%. For the same molecule, the “%Inh” value with PAK4 was 17%; in the assay on PAK6, 0%; in the assay on PAK7, 0%; with PCTK1, 73%.

With `COc1cccc(-c2nc(-c3ccccc3)[nH]c2-c2ccncc2)c1` [SB-610250], the “%Inh” value with NIM1 is 40%; in the assay on NLK it was 89%; in the assay with OSR1 it was 0%; in the assay with PAK1, 23%; in the assay with PAK2 it was 32%; in the assay with PAK3, 16%. Also, the “%Inh” value in the assay on PAK4 is recorded as 0%; with PAK6, 0%; in the assay with PAK7, 0%; in the assay with PCTK1, 5%.
